Results published in ChEMBL document CHEMBL3988442, “University of Dundee, Small-Polar-MMV Screening Library” (2021).
The whole screen tested about 48,000 compounds, of which about 13,000 (27%) showed an effect of 50% or more. The list shows a part of the results.

The molecules below were run on Wolbachia pipientis (assay: Anti-Wolbachia Cell-Based Screen). Settings: 5 µM.
Assay type: functional
Parameters: scale not given: in the data most compounds retested in dose-response had high values

Structure (SMILES)	Percent Effect [%]
O=c1cc(N2CCCCC2)cnn1CCCn1cccn1	21.14
N#Cc1cccc(S(=O)(=O)CCN2CCOC2=O)c1	-9.929
Cc1cnc2n(c1=O)C(CC(=O)NCc1ccco1)CS2 (configuration not stated)	71.35
Cc1cnn(CC2CN(CCN3CCCC3=O)CCO2)c1 (configuration not stated)	-2.569
Cc1n[nH]c2ncc(CNC3CCCN(c4ncccn4)C3)cc12.Cl (configuration not stated)	-16.46
CCc1nc(CN2CCCN(C(=O)CCSC)CC2)cs1	-7.739
Cn1ccnc1C1CCCN(C(=O)c2ccc3nccnc3c2)C1 (configuration not stated)	95.06
CCC(O)Cn1nc(-c2ccc(C(=O)O)cc2)cc1-c1cccc(F)c1 (configuration not stated)	112
CCOC1CCN(C(=O)NCc2ccc(CN3CCOCC3)cc2)CC1	-24.74
Cc1cnn(CC2CCCN2Cc2nnc(Cc3ccccc3)o2)c1 (configuration not stated)	6.561
O=C(O)C(F)(F)F.c1ccc(CN2CCc3ncnc(C4CC4)c3CC2)cc1	85.35
N[C@H]1CC[C@@H](CN2CCCn3nc(CNC(=O)C4CCC4)cc3C2)CC1	11.2
CSC(CNS(C)(=O)=O)c1cccc(Cl)c1 (configuration not stated)	9.109
CC(=O)N1CCCC1C(=O)N1CCC(=Cc2cccc(F)c2)CC1 (configuration not stated)	-11.75
O=C1NCC(C(=O)Nc2ncc(Cc3ccc(F)cc3)s2)N1 (configuration not stated)	110.5
Cc1ccc(NC2CCN(C(=O)CCNS(C)(=O)=O)CC2)nn1	-0.08742
O=C(N[C@@H]1CCN(C(=O)c2cc[nH]c2)C[C@H]1O)c1ccccn1	16.73
COc1ccc(NC(C)c2ccc(C#N)cc2)cc1N1CCCC1=O (configuration not stated)	11.24
Cn1nccc1C(=O)NCCN1CCC(O)(c2ccc(F)cc2)CC1	137.8
Cc1cc(N2CCC(N(C)C(=O)c3ccccc3)CC2)nc(C)n1	-0.5132
Cn1cnn(Cc2c(F)cccc2Br)c1=O	12.84
c1ccc(-c2nnc3sc(CCN4CCCC4)nn23)cc1	117
CNC(=O)COC1COC2(CCN(c3ncccn3)CC2)C1.O=C(O)C(F)(F)F (configuration not stated)	21.38
CCc1nc(NS(=O)(=O)c2cc(C)ccc2Br)no1	-0.5408

Structure (SMILES)	Percent Effect [%]
CCn1cc(CN2CCCN(C(=O)c3sccc3C#N)CC2)cn1	-3.745
CC(C)(C)c1cc(NC(=O)C2CCCO2)n(-c2ccccn2)n1 (configuration not stated)	-31.1
c1ccc(CN2CCC(Cc3noc(C4CC4)n3)CC2)cc1	27.3
Cc1ccc(CN2CCOC3(CCCN(C(=O)c4ccco4)C3)C2)s1.O=C(O)C(F)(F)F (configuration not stated)	12.79
FC(F)(F)c1ccc2nc([C@H]3CCN(C4CCOCC4)C3)[nH]c2c1	-2.136
O=C(CCc1ccccc1Br)N1CC(S(=O)(=O)C2CCCCC2)C1	3.843
CC(Cn1cccn1)NC(=O)NCc1ccoc1 (configuration not stated)	138.9
COc1ccc(N2CCN(C[C@@H](C)CO)CC2=O)cc1	-31.81
Cc1nc(CNC2CC(=O)N(CCc3cccc(Cl)c3)C2)c[nH]1 (configuration not stated)	91.72
Cc1nc(NCc2ccc(F)cc2)cc(C2CCCN2)n1.Cl (configuration not stated)	123.2
COCc1noc(C2(c3ccc(F)cc3)CCOCC2)n1	-32.93
O=C(NCC(O)c1ccc(F)cc1F)c1cccnc1O (configuration not stated)	-11.89
CCN1CCC(CNC(=O)Nc2cnn(CC(N)=O)c2)C1 (configuration not stated)	-9.388
O=C(O)C(F)(F)F.O=C(O)C(F)(F)F.O=C1COC2(COCCN(Cc3cccnc3)C2)CN1c1ccccc1 (configuration not stated)	-10.32
O=C(Nc1nccs1)NC1CCN(Cc2ccccc2)C1 (configuration not stated)	-7.508
CCOc1ccc(S(=O)(=O)NCCCc2ccc(N(C)C)cc2)cc1F	11.9
Cc1nc(CN2CCc3ncnc(-c4ccccc4)c3CC2)cs1.O=C(O)C(F)(F)F	-8.271
COCCN1C[C@H]2CC[C@@H]1CN(C(=O)CCc1n[nH]c(C)c1C)C2	0.4749
CCC(C)NC(=O)Cn1ccc2sc(C)cc2c1=O (configuration not stated)	106.2
CN(C)Cc1nnc2n1CCN(c1cnccn1)CC2.O=C(O)C(F)(F)F	-7.956
CC(C)C1CN(C(=O)c2ccncc2)CCS1 (configuration not stated)	-8.547
O=C(c1ccc2c(c1)CCO2)N1CCN(c2ccc(Cl)cn2)CC1	6.232
Cc1noc(NC(=O)c2ccc(Br)cc2)n1	7.251
COc1ccccc1CN(Cc1nc(Cc2ccccc2)no1)C1CC1	122.2

Structure (SMILES)	Percent Effect [%]
CCN(CC(C)C#N)C(=O)CNc1ccc(F)c(C)c1 (configuration not stated)	98.55
CCOCCNC(=O)Nc1ccc(OCc2noc(C3CC3)n2)cc1	-0.9885
CC(c1nc(C(C)(C)C)no1)N1CCN(c2ccc(C#N)cn2)CC1 (configuration not stated)	105.6
CC(=O)N1N=C(c2ccco2)OC1C(=O)N(C)CCc1ccccc1 (configuration not stated)	108.8
COCCN1C[C@H]2CN(C(=O)c3ccno3)CCN2C1=O	3.514
CC(C)(O)CCc1ccc(C(=O)N2CCN(CCS(C)(=O)=O)CC2)cc1	-13.16
Cc1cc(CN2CC[C@@H]3[C@@H](CCC(=O)N3CCc3c[nH]cn3)C2)oc1C	-14.05
CCN(CC)S(=O)(=O)N1CCCC1c1nnc2n1CCN(C)CC2 (configuration not stated)	109.2
Cc1cnc(NC(=O)NCCOc2ncccc2Cl)s1	12.43
Cn1cc(CN2CCC[C@]3(C(=O)O)CN(c4cnccn4)CC[C@@H]23)cn1	-2.616
COC1COC2(CCN(Cc3ccco3)CC2)C1 (configuration not stated)	-9.93
CN(C)S(=O)(=O)N1C[C@H](Oc2cccnc2)[C@H]2OCCC[C@H]21.O=C(O)C(F)(F)F	21.05
CCC(NCc1cccc(Cl)c1)c1ccccc1OCC(=O)NC (configuration not stated)	-3.101
CS(=O)(=O)NCc1cc2n(n1)CCCN(Cc1cc3ccccc3o1)C2	0.8182
CC(=O)c1ccc(C(=O)N2C[C@@H]3CC[C@H](C2)N(CC2CCC2)C3)s1	-8.325
N#CCCCS(=O)(=O)NC1(c2cccc(Cl)c2)CC1	95.05
COCCn1c2c(ccc1=O)CCN(C(=O)CC1CC1)CC2	117
O=C(NCCNS(=O)(=O)c1cc(F)cc(F)c1)c1ccoc1	3.11
O=C(N1CCCC1)N1CCn2c(nnc2C2CCCN2)C1 (configuration not stated)	124.8
Cc1noc(C)c1CNCC1COCc2c(-c3ccsc3)nnn2C1.O=C(O)C(F)(F)F (configuration not stated)	0.4259
Cn1cc(CN(Cc2ccccc2)CC(O)c2cccs2)cn1 (configuration not stated)	-0.3984
CCCN(Cc1nccn1C)C(=O)c1cc(C)nc(C)n1	-2.808
O=C(CCSc1ccccc1)NCCn1nc2ccccn2c1=O	3.117
Cc1cc(C)c(CNC(=O)N2CCCC2c2ccccc2)c(=O)[nH]1 (configuration not stated)	10.36
